Pf Dd2 inh = inhibitors of Plasmodium falciparum Dd2 growth; AID 1347417; P. falciparum Dd2 growth, SYBR Green, 72 h; Potency, µM (series often up to 28.9 µM), usual class: inhibitors; 4.3% of 120,000 active; active = well fitted inhibition curve with a large enough effect; also: nearly all actives have a fitted effect of over 65% in size
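Readout: SYBR Green fluorescence, 485 nm excitation, 535 nm emission, after ~16 h lysis at 37C. Before that, Dd2-infected red cells (2.5% hematocrit) grew 72 h with compound, 29 uM top final concentration.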
Large screens that a line does not name were inactive. This is one part of a sample in which hits are shown more often than they occur.

Cc1ccccc1NC(=O)COc1ccc(-c2nnc3n2CCCC3)cc1	Pf Dd2 inh 11.2µM
CCOc1ccc(-c2cc3nc(C4CCN(C(=O)OC(C)(C)C)CC4)c(C(=O)Nc4cccc(Cl)c4C)cn3n2)cc1	Pf Dd2 inh 5.01µM
CCC(CC)NC(=O)C1CCCN(S(C)(=O)=O)CCC(=O)NCC1 (stereo not drawn)	none
COC(=O)CNC(=O)C1CCc2nnc(-c3ccc(Cl)nc3)n21 (stereo not drawn)	none
O=C(C1CC1)N1CCCC(c2nc(CCOCC3CCOCC3)no2)C1 (stereo not drawn)	none
CCN1C(=O)C2(CCN(C(=O)C3CCCCC3)CC2)c2ccccc21	none
C[C@@H]1C(=O)O[C@H]2[C@H]1CC[C@@]1(C)Cc3sc(NCc4ccccc4)nc3[C@@H](C)[C@H]21	none
O=C(NCc1cccc(F)c1)C1CCN(C(=O)c2ncn3c2COC(c2ccc(F)cc2)C3)CC1 (stereo not drawn)	none
COCCC(=O)N1CCC2(CC1)NCCc1c2[nH]c2ccccc12	none
COc1ccc(CCC(=O)Nc2ccc(-c3nnc4n3CCCC4)cc2)cc1	none
CC(C)Cn1c(CNC(=O)OC(C)(C)C)nc2cccnc21	none
CCOC(=O)c1c(C)[nH]c(C)c1S(=O)(=O)N(C)CC(=O)N1CCN(c2ccc(Cl)cc2)CC1	none
O=C(NC1CCN(c2cc(-c3cccs3)[nH]n2)CC1)c1ccc(F)c(Cl)c1	none
COc1cc(NC(=O)C2CCN(c3cnc4ccccc4n3)CC2)cc(OC)c1OC	none
Cc1ccc(C(=O)N2CCCC(n3cc(-c4nc(C5CC5)no4)nn3)C2)s1 (stereo not drawn)	none
CCN(CC)CCNC(=O)C1CCN(c2nn3cc(-c4ccc(F)cc4)nc3s2)CC1	none
COc1nc2c(cc1CNC(=O)C1CCCC1)C(=O)N(CCc1ccccn1)C2	none
CCCCOc1ccc(C(=O)NCCc2sc(-c3ccc(OC)c(OC)c3)nc2C)cc1	none
CCOC(=O)c1cnc2c(C(F)(F)F)cccc2c1Nc1cccc(C(=O)OC)c1	Pf Dd2 inh 2.82µM
O=C(Cn1nc2c(cc1=O)CCCCC2)NCc1ccc(C(=O)O)cc1	none
COc1cc2c(cc1OC)CN(C1CCCN(Cc3c(O)cccc3OC)C1)CC2 (stereo not drawn)	Pf Dd2 inh 10µM
Cc1c(C(=O)OCc2ccccc2)[nH]c2c1C(=O)CC(c1ccc(Cl)cc1)C2 (stereo not drawn)	none
Cc1cccc(NC(=O)Cn2nc3n(c2=O)CCCCC3)c1	none
COc1ccc(-c2ccc3ncc(Nc4cccnc4OC)n3n2)cc1OC	none
CCN1C(=O)Cc2cc(C(=O)NCCC(C)C)ccc21	none
CCOc1ccc(CNC(=O)c2cnc(SC)nc2CC)cc1	none
Cc1nn(C)c(C)c1S(=O)(=O)N(CC(=O)NCCc1ccc(Cl)cc1)c1ccc(C(C)C)cc1	Pf Dd2 inh 11µM
CC(C)Cn1nc2n(c1=O)CCN(S(=O)(=O)c1ccc(C(C)(C)C)cc1)CC2	Pf Dd2 inh 11.2µM
O=C(Nc1cnc(-c2ccccc2)nc1)c1cccc(F)c1	none
COc1ccccc1C(=O)N1CCn2c(nn(-c3ccc(Cl)cc3)c2=O)C1	none
COc1ccc(-c2cc(N3CCC(NC(=O)Cc4ccc(Cl)cc4)CC3)n[nH]2)cc1	none
Cc1ccc(-c2ccc3nnc(CNC(=O)c4ccccc4F)n3n2)cc1C	none
CCNc1ccc(-c2nc(-c3ccccn3)no2)cc1[N+](=O)[O-]	none
Cc1cc(C(=O)N(CCC(=O)NCc2ccccc2)CCC(C)C)c(C)o1	none
CC(=O)N1CCCC2(C1)CN(C)c1ccc(C(=O)NCCc3ccccc3)cc12 (stereo not drawn)	none
CCC(=O)N1CCC(Cc2nc(-c3ccccc3)n[nH]2)CC1	none
CC(C)C[C@@H]1N[C@H](C(=O)O)Cc2cn(CC3CCC3)c3cccc1c23	none
COc1cccc(C(=O)NCC2CCCN(Cc3ccccn3)C2)c1OC (stereo not drawn)	none
CCc1nc2c(c(-c3ccc(O)cc3)n1)CCN(Cc1cccnc1)CC2	none
O=C(NC1CCCCC1)N1Cc2[nH]cnc2C[C@H]1c1nc(-c2ccncc2)no1	Pf Dd2 inh 13µM
COc1ccc(-c2cc(C(F)(F)F)n3nc(C(=O)Nc4cccc(Cl)c4C)cc3n2)cc1	none
COc1ccc(C(=O)N2CCN(C(=O)COc3ccccc3)CC2)cc1OC	none
Cc1cnn(CCC(=O)N2CC(F)(F)C[C@H]2c2nc(C)no2)c1	none
O=C(CCc1ccccc1)N(Cc1cccnc1)c1nc2c(F)cccc2s1	none
CCOC(=O)C1(Cc2cccc(C(F)(F)F)c2)CCN(Cc2ccc(COC)o2)CC1	Pf Dd2 inh 8.91µM
CSc1ccc2cc(CN3CC[C@@H](O)C3)c(-c3ccc(Cl)cc3)nc2c1	Pf Dd2 inh 11.2µM
COc1ccc(-c2cn3c(n2)sc2cc(C(=O)N4CCCCC4)ccc23)cc1	none
COc1cc(C2c3c(oc4ccccc4c3=O)C(=O)N2Cc2ccc(C)cc2)ccc1O (stereo not drawn)	none
CN(C)C1CCN(Cc2cc3cc4c(cc3nc2-c2ccc(Cl)cc2)OCO4)C1 (stereo not drawn)	Pf Dd2 inh 11.2µM
COc1cccc(CNC(=O)CC2CCOCC2)c1OC	none
Cc1cc(OCC(=O)NCC2(N3CCOCC3)CCCCC2)ccc1Cl	none
c1cncc(-c2ccnc(NCC(c3cccnc3)N3CCCCC3)n2)c1 (stereo not drawn)	none
CCNC(=O)N[C@@H]1C=C[C@@H](c2c(C)nn(-c3ccc(OC)cc3)c2C)C1	Pf Dd2 inh 10µM
CC(=O)c1ccc(NC(=O)CC2Nc3cccc4cccc(c34)NC2=O)cc1 (stereo not drawn)	none
COc1cc(CN2CCCC(COc3ccccc3C(=O)N3CCCC3)C2)ccc1O (stereo not drawn)	none
Cc1ccc(CN2CC[C@@H]3[C@H]2C(=O)NC[C@H](CCC(=O)NCc2ccc(F)cc2)N3C)cc1	none
CN1CCN(Cc2ccc(Nc3cnc4ccc(N5CCOCC5)nn34)cc2)CC1	none
Cc1ccc(Cl)cc1N1CCN(C(=O)c2cnn(-c3ccc(Cl)cc3)c2C2CCNCC2)CC1	Pf Dd2 inh 10µM
CCOC(=O)c1ccc(OCC2c3cc(OC)c(OC)cc3CCN2C(=O)c2ccc(S(=O)(=O)N3CCCC3)cc2)cc1 (stereo not drawn)	Pf Dd2 inh 11.2µM
COc1ccc(C(=O)N2CCCC3(CCC(=O)N(Cc4ccncc4)C3)C2)o1 (stereo not drawn)	none
CCOCCCNC(=O)C1CCCN(c2ncnc3onc(C)c23)C1 (stereo not drawn)	none
CCOc1ccc(N2CC(NC(=O)Cc3cccs3)CC2=O)cc1 (stereo not drawn)	none
O=C(COc1ccccc1)NCc1nnc2ccc(-c3ccc(Cl)cc3)nn12	none
CCn1c(SCC(=O)Nc2cc(Cl)ccc2OC)nc2c([nH]c3ccccc32)c1=O	none
CN1CCCC1c1nc(C2CN(C(=O)c3ccco3)C2)no1 (stereo not drawn)	none
CC(C)c1ccc2c(c1)NC(c1ccncc1)=NC(c1cccs1)=N2	none
COc1ccc(Cn2cc(C(=O)c3ccc(C)c(C)c3)c(=O)c3ccccc32)cc1	Pf Dd2 inh 11.2µM
O=C(NC1CCCCCC1)c1ccc(N2CC3CC(C2)[C@H]2CCCC(=O)N2C3)nc1 (stereo partly drawn)	none
COc1ccc(-c2ccc3c(c2)C(=O)N2CCN(C(=O)CC(C)(C)C)C[C@@H]2C(=O)N3)cc1	none
CC1=C(C(=O)Nc2ccc(C)cc2C)C(c2ccc(C(=O)O)cc2)n2nc(SCc3ccccc3)nc2N1 (stereo not drawn)	none
Cc1c(C(=O)N2CCCC(CCc3ccc(F)cc3)C2)cnc2cc(=O)[nH]n12 (stereo not drawn)	none
COc1ccc(NC(=O)c2c(NC(=O)c3ccc(Br)cc3)sc3c2CCCC3)cc1	none
CCNC(=O)c1cccnc1OC1CCN(C(=O)c2ccccc2Cl)C1 (stereo not drawn)	none
COCCn1nc2n(c1=O)CCN(Cc1sccc1C)CC2	none
